MEX-5 binding = MEX-5 zinc finger RNA-binding disruptors – biochemical, C. elegans, fluorescence polarization, MLPCN library, primary screen; AID 1832, 2009; Zinc finger protein mex-5 (Caenorhabditis elegans), Q9XUB2; 0.38% of 300,000 active; activity score (negative = inhibition of binding), % at 10 µM; MEX-5/FITC-TCR2 RNA binding; active compounds read low;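 active = inhibition past about -25% in most replicates, and total fluorescence under double the plate's negative control median, limit read from the data; inconclusive = replicates evenly split on the limit, or fluorescence at least double controls; inactive = too little inhibition in most replicates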;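 also: 0% = DMSO and -100% = 5 µM competing unlabeled TCR2 RNA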
EBV gp42 inh = Epstein-Barr virus gp42 inhibitors, primary screen, biochemical, uHTS, fluorescence polarization | Glycoprotein 42 (Epstein-Barr virus (strain AG876)), Q1HVG2 | Fluorescence polarization binding assay, mP read-out | inhibition, % (tested at 21.74 µM) | 0.42% of 220,000 active; in the data active = inhibition above about 50%
E coli Lon inh = inhibitors of E. coli Lon protease, primary screen, biochemical, fluorescence polarization; purified E. coli Lon protease; inhibition, % at 7.94 µM; P0A9M0; 0.42% of 360,000 active; in the data active = inhibition above about 13%, passing the limit was not always enough;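 also: 0% = enzyme with probe and DMSO and 100% = no enzyme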
Target sequence (P0A9M0 whole entry, looked up): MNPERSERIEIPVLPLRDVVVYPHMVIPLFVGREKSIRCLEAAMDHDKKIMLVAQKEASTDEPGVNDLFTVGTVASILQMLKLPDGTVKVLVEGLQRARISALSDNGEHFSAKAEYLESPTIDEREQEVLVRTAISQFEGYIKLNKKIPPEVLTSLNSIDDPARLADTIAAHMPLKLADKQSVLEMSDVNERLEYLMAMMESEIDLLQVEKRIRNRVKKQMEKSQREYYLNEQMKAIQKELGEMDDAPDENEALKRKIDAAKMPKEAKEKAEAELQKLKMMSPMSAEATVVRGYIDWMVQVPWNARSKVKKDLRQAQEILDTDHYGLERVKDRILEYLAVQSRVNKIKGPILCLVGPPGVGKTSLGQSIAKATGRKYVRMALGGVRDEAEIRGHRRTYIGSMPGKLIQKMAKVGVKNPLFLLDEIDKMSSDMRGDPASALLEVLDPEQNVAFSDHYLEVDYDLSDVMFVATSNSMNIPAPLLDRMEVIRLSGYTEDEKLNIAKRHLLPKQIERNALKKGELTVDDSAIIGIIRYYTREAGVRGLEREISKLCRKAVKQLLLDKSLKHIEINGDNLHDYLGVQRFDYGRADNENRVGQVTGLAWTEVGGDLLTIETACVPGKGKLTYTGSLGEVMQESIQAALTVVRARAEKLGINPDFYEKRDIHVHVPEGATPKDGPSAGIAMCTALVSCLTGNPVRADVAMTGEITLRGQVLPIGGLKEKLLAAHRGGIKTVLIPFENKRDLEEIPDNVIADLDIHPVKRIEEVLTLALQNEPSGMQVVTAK
GLD-1 RNA inh = GLD-1/TGE RNA complex disruptors, primary screen, biochemical, fluorescence polarization | Female germline-specific tumor suppressor gld-1 (Caenorhabditis elegans), Q17339 | purified GLD-1 + fluorescein TGE RNA | inhibition, % at 5.96 µM | 0.44% of 320,000 active | AID 2280, 2010;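 active = percent inhibition above a per-plate cutoff, the plate mean of test compounds plus 3 SD, cut at about 30% in these data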;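 also: 0% = DMSO wells with GLD-1 and probe and 100% = wells lacking GLD-1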
Bcl-xL primary = inhibitors of human Bcl-xL, primary screen, biochemical, fluorescence polarization, HTS; Bcl-2-like protein 1 (Homo sapiens), Q07817; GST-Bcl-xL / FITC-Bim BH3 peptide fluorescence polarization; inhibition, % at 10.9 µM; 0.7% of 320,000 active; AID 2129, 2009;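 active = inhibition above the mean of all tested compounds plus 3 SD, cutoff set per campaign, cut at about 30% in these data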;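 also: 0% = DMSO wells and 100% = unlabeled Bim-BH3 peptide competitor; inhibitors lower millipolarization by displacing the labeled peptide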
MCL1 BIM primary = inhibitors of MCL1 binding to BIM-BH3, primary screen, biochemical, fluorescence polarization | Induced myeloid leukemia cell differentiation protein Mcl-1 (Homo sapiens), Q07820 | GST-MCL1 / FITC-Bim-BH3 fluorescence polarization | inhibition, % at 10.9 µM | 0.68% of 320,000 active;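 active = inhibition above the mean inhibition of all tested compounds plus 3 SD, set per campaign, cut at about 40% in these data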;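 also: 0% = DMSO wells and 100% = unlabeled Bim-BH3 peptide control; higher means more loss of mP so more displacement of Bim peptide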
The depositor's hits bear a star; ? = inconclusive; · = no result given. Only some compounds are listed: those with a hit (about 1.4% of all), similar ones and a draw of the others.

SMILES	MEX-5 binding	EBV gp42 inh	E coli Lon inh	GLD-1 RNA inh	Bcl-xL primary	MCL1 BIM primary
COc1cc(-c2ccc(Nc3ccccc3C(=O)O)c(OC)c2)ccc1Nc1ccccc1C(=O)O	·	69*	1	·	·	·
COc1ccc(OC)c(C(=O)N2CCCC(Nc3ccc(F)cc3)C2)c1 (centres undefined)	0	·	-9	-2	-7	-6
CCOc1cc(C=C2C(=O)c3ccccc3C2=O)ccc1OCC(=O)Nc1ccc(C)cc1	-36*	88*	12	6	15	20
CS(=O)(=O)c1cnc(-c2ccccc2)nc1-c1ccccc1Cl	0	-12	-2	-1	4	7
OC[C@@H]1CN(Cc2ccco2)C[C@H](n2cnc3c(NCc4ccncc4)ncnc32)O1	·	·	-5	·	·	·
O=C(Nc1ccccc1F)c1csc(COCCO)n1	·	·	14	·	·	·
O=C1c2cccc3c(N4CCCCC4)ccc(c23)C(=O)N1c1ccccc1O	-56*	40	-59	22	35*	-5
Cc1ccc2[nH]c3c(c2c1)CN(C(=O)CN1CCN(C(=O)c2ccco2)CC1)CC3	?	13	·	32*	48*	30
COc1ccc(-c2csc(NC(=O)CSc3nc(C)cs3)n2)cc1	1	-2	2	3	5	5
CCOc1ccc(Nc2nc(Nc3ccc(O)cc3)nc(C)c2[N+](=O)[O-])cc1	0	-8	-7	-1	2	-2
O=C1NN(c2cccc(Br)c2)C(=O)/C1=C/c1ccc(-c2cc([N+](=O)[O-])ccc2O)o1	-1	101*	-3	4	10	21
Cc1sc2nc(COC(=O)c3cccc(S(=O)(=O)N(C)c4ccccc4)c3)[nH]c(=O)c2c1C	-6	10	-29	-5	39*	40
Oc1ccc(N=Nc2nc(-c3ccccc3)c(-c3ccccc3)[nH]2)cc1	1	-2	-68	84*	-8	-20
COc1ccc2c(-c3ccccc3)cc(SCC(N)=O)nc2c1	-33*	-16	-16	-2	4	6
O=C(NC1CC1)c1cccc2c1C(=O)c1ccc(N3CCC(Cc4ccccc4)CC3)cc1S2(=O)=O	·	·	-99	45*	·	·
CN(C)C1=NCCN1CCc1ccc(F)cc1	·	·	-4	-7	0	-6
NC(=O)c1ccc(NC(=O)COC(=O)/C=C/c2ccc(Br)o2)cc1	·	·	-10	5	·	·
NNC(=O)c1ccc(COc2cccc3cccnc23)cc1	-1	-19	13	1	6	7
C/C(=N\NC(=O)c1cccc(Br)c1)c1cccnc1	0	·	-1	·	·	·
COc1ccc(NC(=O)c2ccc(N3CCCC3=O)cc2)cc1Cl	·	·	-8	-6	·	·
COc1cc(/C=C2/C(C)=C(C#N)c3nc(N)c(C#N)c(C)c32)ccc1OCC(=O)O	-18	6	·	9	31*	29
CC1CCCCN1CCNC(=O)c1cc2c(=O)n(C)c3ccccc3c2n1C (centres undefined)	-6	8	3	-50	34*	29
CCc1ccc(C(=O)NNC(=O)c2ccc(=O)n(C)n2)cc1	-30*	·	-6	-3	5	-2
N#C/C(=C/c1ccc(-c2ccc(S(N)(=O)=O)cc2)o1)C(=O)Nc1ccccc1	-10	-139	-12	-1	1	6
c1cc(C(c2nnnn2C2CCCCC2)N2CCN3CCCC3C2)ccn1 (centres undefined)	-5	6	7	28	37*	39
SMILES	MEX-5 binding	EBV gp42 inh	E coli Lon inh	GLD-1 RNA inh	Bcl-xL primary	MCL1 BIM primary
O=C(N/N=C1/C(=O)c2cccc3cccc1c23)c1ccc(Cl)cc1	1	67*	-11	5	57*	46*
O=C(/C=C/c1ccc(OCCCF)cc1)Nc1ccnc(-c2cccnc2)n1	-51*	-29	-15	-16	-3	-9
COc1ccc(CNCC(O)(c2ccc(Cl)cc2)c2ccc(Cl)cc2)cc1OC	0	3	-5	10	-2	-7
Cc1ccc(/C=C/C(=O)OCc2nc(N)nc(Nc3ccccc3C)n2)o1	3	85*	-4	8	4	9
O=C(/C=C/c1ccco1)Nc1cccc2cccnc12	-7	12	-1	30	51*	37
COC(=O)[C@H](Cc1ccccc1)NC(=O)NCCC1=CCCCC1	-1	3	-5	9	2	4
CC1(OC(=O)c2cccs2)C(=O)C=C2C=C(c3ccc(C#N)cc3)OC=C2C1=O (centres undefined)	-20	·	·	6	4	3
Cc1nnc(C)n1/N=C/c1ccc(-c2ccccc2Cl)o1	-6	·	7	2	6	6
COc1ccc(CCC(=O)OCC(=O)Nc2c(C)n(C)n(-c3ccccc3)c2=O)cc1	·	·	0	0	1	-4
COc1cccc(CNC(=O)CN(C)S(=O)(=O)c2ccc(Br)s2)c1	0	·	-1	0	2	-3
CCOC(=O)c1c2c3c(cccc3[nH]c1=O)C(=O)c1ccccc1-2	-6	14	-2	21	54*	47*
CCN(CC)C(=O)c1cn(CCC#N)nc1-c1ccc(F)cc1	2	-5	0	11	1	-6
Cc1nn(-c2ccccc2)c2c1C(c1ccc(Br)s1)C(C#N)=C(N)O2 (centres undefined)	·	9	0	·	·	·
COCc1nc2ccccc2n1Cc1ccccc1	0	-9	11	-4	2	-3
CCOc1ccc(C2C(C(=O)/C=C/c3ccco3)=C(O)C(=O)N2CCN2CCOCC2)cc1OC (centres undefined)	0	0	2	12	34*	23
COCCn1c(N)c(N(Cc2ccccc2)C(=O)c2ccc3ccccc3c2)c(=O)[nH]c1=O	-2	-6	-7	2	-14	-15
O=C(NCC1CCCO1)C1CCN(S(=O)(=O)c2ccccc2)CC1 (centres undefined)	1	-8	4	3	5	4
Cc1ccc(NC(=O)/C(C#N)=C/c2ccc(C)s2)c(C)c1	-54*	-54	-9	6	48*	41*
Cc1[nH][nH]c(=O)c1/C=N/N1CCOCC1	-27*	-12	3	6	-1	-2
CCCNS(=O)(=O)c1ccc(CCC(=O)NCc2ccc3c(c2)OCO3)cc1	-36*	-5	-3	-3	0	-2
